Screening results from PubChem BioAssay.
The entries come from a sample that favours hits as a whole.
TDP1 cell CPT: DT40-hTDP1 cell growth loss with CPT | hit rate 12% among 420,000 | chicken DT40 Tdp1-/-;hTDP1 cells + 20 nM CPT, ATP luminescence, 48 h | AID 686979 | Potency, µM (titrated, usually from 46.2 µM), actives largely listed as inhibitors; also: nearly all actives have a fitted effect of over 55% in size
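Cell growth measured by CellTiter-Glo luminescence after a minimum 48 h, 37 C compound exposure with 20 nM CPT in Tdp1-knockout DT40 cells stably expressing hTDP1, seeded 400/well; qHTS titration format.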
IL1B secr inh: inhibitors of inflammasome signaling (IL-1 beta secretion); THP-1 LPS/ATP IL-1B secretion, AlphaLISA, 16 h; stronger effect = lower value; AID 743279; hit rate 4.7% among 360,000; activity change, % at 57.5 µM; in the data active = activity change below about -50%; inconclusive = mostly about -30% to -49%
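Secreted IL-1B measured by AlphaLISA bead assay after 16 h compound exposure of THP-1 cells; compounds (final up to 57.5 uM) added 1 h before LPS (250 ng/mL) and ATP (1.25 mM) stimulation; lower signal means less secretion.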
HT1080-NT tox: kills 2HG-producing HT-1080-NT fibrosarcoma cells. HT-1080-NT fibrosarcoma viability, CellTiter-Glo ATP luminescence, 48 h. Potency, µM (doses to about 46.1 µM), hits mostly cytotoxic. hit rate 1.6% among 360,000;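 also: NT is the 2HG producing partner of a matched IDH1 knockdown line; nearly all actives have a fitted effect of over 55% in size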
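Fibrosarcoma NT cells, 750 per well in 5% FBS RPMI, were exposed to compound for 48 hours. Viability: CellTiter-Glo luminescence.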
TDP1 cell noCPT: qHTS for Inhibitors of human tyrosyl-DNA phosphodiesterase 1 (TDP1): qHTS in cells in absence of CPT | hit rate 15% among 420,000 | Potency, µM (highest dose often 46.2 µM), actives largely listed as inhibitors | AID 686978, 2013 | DT40 Tdp1-/- hTDP1 cells, no CPT, ATP luminescence, 48 h; also: nearly all actives have a fitted effect of over 55% in size
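Growth kinetics read by CellTiter-Glo luminescence after ≥48 hr at 37 °C. Cells: DT40 Tdp1-/- stably carrying human TDP1, 400 per well, compound exposure in the absence of CPT (DMSO vehicle).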
12-LOX inh: inhibitors of human 12S-lipoxygenase ALOX12; P18054; purified 12hLO, xylenol orange hydroperoxide absorbance; Potency, µM (top dose mostly 108 µM), actives largely listed as inhibitors; hit rate 1.1% among 580,000; AID 1671190
Target sequence (P18054 whole entry, looked up): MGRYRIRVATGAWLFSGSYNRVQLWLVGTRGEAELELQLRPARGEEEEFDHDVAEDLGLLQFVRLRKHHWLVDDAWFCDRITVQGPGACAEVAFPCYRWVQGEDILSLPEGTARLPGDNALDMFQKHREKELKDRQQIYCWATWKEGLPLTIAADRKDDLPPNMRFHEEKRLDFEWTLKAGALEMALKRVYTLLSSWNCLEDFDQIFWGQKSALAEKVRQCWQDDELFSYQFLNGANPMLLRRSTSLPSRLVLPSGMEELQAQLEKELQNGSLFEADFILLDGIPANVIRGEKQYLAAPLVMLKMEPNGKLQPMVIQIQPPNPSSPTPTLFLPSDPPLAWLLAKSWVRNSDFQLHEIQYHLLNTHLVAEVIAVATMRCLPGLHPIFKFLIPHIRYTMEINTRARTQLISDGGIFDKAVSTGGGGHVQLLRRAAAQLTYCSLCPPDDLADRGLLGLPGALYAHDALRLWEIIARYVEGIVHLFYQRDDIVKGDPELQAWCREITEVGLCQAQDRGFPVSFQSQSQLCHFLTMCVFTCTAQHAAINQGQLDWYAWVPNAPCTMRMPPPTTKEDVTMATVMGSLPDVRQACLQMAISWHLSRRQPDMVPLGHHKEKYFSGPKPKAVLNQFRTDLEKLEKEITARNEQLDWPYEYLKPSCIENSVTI
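Hydroperoxide product was detected by ferrous iron/xylenol orange as the 573 to 405 nm absorbance ratio. Arachidonic acid at 40 uM (final) was turned over for 30 min at room temperature by 150 nM human 12hLO, pH 7.0 Hepes buffer, after 15 min compound preincubation.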
HT1080 IDH1KD tx: HT-1080 IDH1 knockdown cell toxicity (counter line). HT-1080 IDH1 knockdown viability, ATP luminescence, 48 h. Potency, µM (top dose mostly 46.1 µM), most hits filed as cytotoxic. hit rate 2% among 360,000. AID 686971
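After a 2 h attachment period, IDH1KD HT-1080 cells took pin-transferred compound for 48 h at 37 °C; ATP-based luminescence after 10 min room-temperature reagent incubation reported viability.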
A number is an active result; i = inactive; ? = inconclusive; nt = no result given; [ ] = dose if it differs, or a comment. Unless noted, calls follow the shape of the dose curve; as a rule, active = well fitted curve in the direction sought with a large enough effect; inconclusive = small, poorly fitted or top-dose-only effect, or another doubt; inactive = no such curve, though single readings can be large; an effect the other way counts as inactive or inconclusive.

SMILES	TDP1 cell CPT	IL1B secr inh	HT1080-NT tox	TDP1 cell noCPT	12-LOX inh	HT1080 IDH1KD tx
Cc1cc2c(n1-c1ccc(C(=O)NCc3ccc(OC(C)C)cc3)cc1)CCCC2	26µM	nt	nt	16µM	i	nt
Cc1cccc(CSc2nnc(CCCCCNC(=O)OC(C)(C)C)o2)c1	?	i	i	16.4µM	i	i
CCOC(=O)c1cc(NC(=O)c2cccc(-c3cc4ccccc4oc3=O)c2)ccc1N1CCOCC1	nt	nt	nt	nt	8.91µM	nt
CNC(=S)NNC(=O)c1csc2ccccc12	nt	nt	nt	nt	i	nt
Cc1ccsc1-c1nc(CSCC(=O)N2CCN(c3ccccc3)CC2)c(C)o1	15µM	i	i	?	i	i
O=C(COc1nsnc1N1CCOCC1)Nc1ccc(Cl)cc1	?	i	i	15µM	i	i
O=C(Nc1cccc(S(=O)(=O)NCc2ccco2)c1)c1cc(-c2ccccc2)nc2ccccc12	?	-88	i	23µM	?	?
O=C(c1ccccc1)c1ccc(OCC(O)CNC2CCCc3ccccc32)cc1 (configuration not stated)	16µM	i	i	?	i	i
O=[N+]([O-])c1ccccc1/C=C/C=N/Nc1ccc(Cl)nn1	nt	nt	nt	nt	i	nt
Cc1cc(C(=O)CCl)c(C)n1CCc1ccccc1	3.3µM	-100	13µM	4.6µM	i	?
Cc1cc(C)c2nc(N3CCC(C(=O)NCC4CCCO4)CC3)sc2c1 (configuration not stated)	i	i	i	i	i	i
CCC(CC)NC(=O)c1cc2ccccc2cc1OC	nt	nt	nt	nt	i	nt
Cc1ccc(C(=O)Nc2ccccn2)cc1S(=O)(=O)N1CCOCC1	i	i	i	i	i	i
COc1ccc(CCN2C(=O)CC(Nc3ccc(N4CCOCC4)cc3)C2=O)cc1OC (configuration not stated)	i	i	i	2.3µM	i	i
CC1=NN(c2ccccc2)C(=O)C1(C)C	i	i	i	i	i	i
Nc1c(C(=O)Nc2ccccc2)c2nc3ccccc3nc2n1-c1ccc(O)cc1	10µM	i	?	2.1µM	i	?
Cc1ccnc(NC(=O)C2CCN(C(=O)C3CC3)CC2)c1	nt	nt	nt	nt	i	nt
CCCc1ccc(O)c(N=Cc2cc(Br)cc(OCC)c2O)c1	3.7µM	i	?	2.6µM	?	23µM
Cc1ccc(CNC(=O)Cn2cc(C#N)c3ccccc32)cc1	nt	nt	nt	nt	i	nt
Cc1ccc(-n2ncc(C(=O)N3CCC(c4ccccc4)C3)c2C2CCN(C(=O)OC(C)(C)C)CC2)cc1 (configuration not stated)	14.6µM	nt	nt	23.1µM	i	nt
O=C(NCC(c1cccnc1)N1CCN(c2ccccc2)CC1)c1ccco1 (configuration not stated)	i	i	i	i	i	i
CC(C)CCn1c(=O)c2sccc2n2c(CCCC(=O)NCc3ccc(F)cc3)nnc12	18µM	nt	nt	?	i	nt
O=C(Cc1ccccc1)NNc1ccc2ccccc2c1	i	i	?	i	i	3.7µM
Cc1nc2c(OCC(=O)c3ccccc3)cccn2c(=O)c1-c1cc(C)n(-c2ccc(Cl)cc2)n1	nt	nt	nt	nt	i	nt
CCC(=O)N1CCC2(CC1)c1[nH]c3ccccc3c1CCN2C	nt	nt	nt	nt	i	nt
O=C(CSc1nc2ccccc2s1)Nc1ccc(Cl)c(S(=O)(=O)N2CCOCC2)c1	23.1µM	i	i	?	i	i
CCCCCC(=O)Nc1cc(S(=O)(=O)N2CCOCC2)ccc1N1CCCCC1	?	i	i	20.6µM	i	i
Oc1cccc(-c2c3nc(c(-c4cccc(O)c4)c4ccc([nH]4)c(-c4cccc(O)c4)c4nc(c(-c5cccc(O)c5)c5ccc2[nH]5)CC4)C=C3)c1	27µM	nt	nt	19µM	3.6µM	nt
